Assays:
Experiment in all cases: PBM binding z-score (relative to random genomic background probes); higher = stronger binding; sequences stand for … in GC…GCGATTGACAGCGTAGAATGAAGG
[1] = test system: RARb homodimer (NR concentration 270 nM)
Outline: (§1)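 Antibodies against each partner of ligand-free nuclear receptor dimers (one per run) detected binding on custom Agilent 4×180K protein-binding microarrays after 1 h incubation. The double-stranded probes had 34-nt variable regions carrying direct-repeat seeds, single-nucleotide variants, half-site ablations and random human genomic background sequences. Binding z-scores, from regression-normalized fluorescence, use the random background probes as reference.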

[2] = test system: RARg:RXRa (NR concentration 270 nM, RXRa partner concentration 90 nM)
Outline: as §1

[3] = test system: RARg homodimer (NR concentration 270 nM)
Outline: as §1

[4] = test system: RXRa DBDmut IVT, anti-RXR (DBD mutation: RXRa K156A/R161A, NR concentration 90 nM)
Outline: as §1

[5] = test system: RXRa homodimer (NR concentration 180 nM)
Outline: as §1

[6] = test system: THRa:RXRa (NR concentration 90 nM, RXRa partner concentration 90 nM)
Outline: as §1

[7] = test system: THRa homodimer (NR concentration 90 nM)
Outline: as §1

[8] = test system: VDR homodimer (NR concentration 270 nM)
Outline: as §1

Sequence	PBM binding z-score [1]	PBM binding z-score [2]	PBM binding z-score [3]	PBM binding z-score [4]	PBM binding z-score [5]	PBM binding z-score [6]	PBM binding z-score [7]	PBM binding z-score [8]
CGAAATAGGTCATTGACAGGACAGTGAATAGTAA	3.34	5.81	4.98	2.23	4.21	3.01	0.329	1.15
ATCTCTAGGTAATGATAGTTCAGTGAATGCAAAT	0.921	0.493	0.864	0.246	0.462	0.79	0.35	0.644
TCTAGTTGGTCACGGAAGTCACACACGACGGGTA	1.41	1.36	1.54	0.587	1.21	0.441	0.354	0.0407
CCGAGTAGGTTATGGGGCATTGAGGCAACGGTGA	1.14	0.411	0.507	-0.0381	0.499	0.886	0.453	-0.13
AGTCATAGTTCATCTAGGTAACGTAAGATATGCT	2.23	3.01	3.33	2.6	2.02	2.21	0.0435	2.02
TCATATAGGTAATATAGGTGAAAGTCGGCATCTA	0.281	0.454	0.522	1.2	0.79	0.364	-0.347	0.0956
CCGACTGGGGCATAAGGTCACCATAAGCCAGCCC	4.32	4.86	4.18	0.204	4.29	4.08	4.71	1.77
TCTCGGAGGCCACGAAAGGTCAGAGCTCGACATC	4.92	4.88	5.06	0.746	4.3	4.02	0.552	0.735
AGCATGAGGTTACCAAAGATCAGGGAAACGCTTG	1.04	2.27	1.81	1.12	2.78	2.96	0.893	0.309
CGTCCAAGGTAAGCAGGTCAGTGAAAGCGACGTG	2.25	1.08	1.44	-0.436	0.485	1.7	0.269	-0.407
ATATGTAGGTTAGCTGTGGTCATTCAGACTAGGC	1.13	0.752	0.985	0.139	0.643	3.29	-0.0944	0.494
CCTACTGGGCCAAAGGTCGTTGATTCCAATGCTC	2.03	2.66	1.07	0.474	2.82	1.5	0.0932	0.435
TCTAGTAGTTGAAGGGCAACCGACGAGTCCGTTT	1.29	0.178	0.164	1.02	0.622	0.117	-0.38	0.676
GGTAGCAGGCCATTTGGGTCACTCAATGACGGGC	2.01	1.27	1.83	-0.513	0.775	1.84	0.696	0.494
TCTAGTTGGTCACGGACGTCACACACGACGGGTA	1.04	1.2	1.55	0.677	0.866	0.233	-0.0119	0.188
CCTACTGGGCCAAAGGTCATTGTTTCCAATGCTC	4.48	5.41	3.97	1.26	5.82	3.29	0.832	2.26
CCTACTGGGCCCTTCAGAGGTCATTGATCATATG	3.67	3.27	2.24	-0.326	3.49	2.94	1.18	3.23
TCATATAGGTAAACAGGTAAAAGTCCGTAAGTTA	0.493	0.41	0.406	1.53	0.676	0.697	0.445	0.448
CCGAGTAGGTTATGGGGCATTCGGGCAACGGTGA	1.46	0.533	0.653	-0.483	0.797	0.415	0.172	-0.175

Sequence	PBM binding z-score [1]	PBM binding z-score [2]	PBM binding z-score [3]	PBM binding z-score [4]	PBM binding z-score [5]	PBM binding z-score [6]	PBM binding z-score [7]	PBM binding z-score [8]
ATACCAAGGTGATCGTGAGGTCGTTGAGACTAAC	1.66	2.25	0.747	0.611	1.66	3.4	2.38	2.82
TTAGCAAGGTGAAAGGTCGTTGATGCACGCCTTG	2.23	4.16	1.75	0.67	5.52	3.02	0.254	1.18
GCTAGTTGGTCAGTAAAAGGTCACACAGCGGTCG	4.98	5.92	5.1	0.686	5.48	3.67	1.78	2.18
CCTAGCGGGCCAGGGTCACTCAAGCATTTCGCTT	2.48	3.06	2.4	-0.0113	3.72	2.72	1.19	1.28
CCGACTGGGGTAGAAAGGTTACCATACCATCCGG	2.13	1.97	1.04	-1.26	2.35	1	-0.443	-0.2
TCATATAAGTAATACAGGTGAAAGTCGGCATCTA	0.481	0.675	0.621	2.03	1.42	0.662	0.191	0.605
ACAAGCAGGCCAAGGGTCACTCAAGATTAGTCCG	3.85	4.28	4.23	0.479	4.21	2.67	0.327	0.958
GCTTACGGGTTAAAGGTTATAGCATGAATAGAAT	1.74	3.66	1.37	0.714	6.82	2.8	0.253	0.558
ATCTCTAGGTAAAGTTCAATGAAAGATCGATAGA	2.76	2.7	2.91	1.75	2.27	1.57	0.271	2.82
CATACAGGGTCAGCTAGGCCACAGTAGGGACGGC	3.58	4.56	4.98	1.69	4.55	3.28	1.02	1.89
CCGACTGGGCCATAAGGTTACCATAAGCCAGCCC	1.25	0.915	0.48	-0.727	0.767	2	1.52	-0.224
GCTGCTAGGTCAGGTTGTTCAGCTAACGGGTACG	2.56	2.2	3.13	0.777	0.914	1.71	0.779	0.556
ATTCGGAGGACAAAGGTCAGAGCTACGCCAGTGA	4.59	5.89	5.52	0.937	5.03	3.41	0.717	1.32
GCTATTAGTTGAAAGGGGAACCGAATGATTCTCG	-0.167	0.105	0.00369	0.78	0.144	0.00231	-0.215	-0.125
TCTTGTAGATCAAGCAGGTTATGAAAGCCTGAGT	-0.0622	0.0667	-0.307	0.366	0.465	0.302	-0.815	-0.186
TAGCCTATGTCATGCGGGCCAGTATAGTGTCGGC	-0.116	-0.1	-0.059	-0.904	0.0276	-0.313	-0.992	-0.661
TAGCCTAGGTAATGCGGGCCAGTATAGTGTCGGC	-0.521	-0.6	-0.559	-1.3	-0.499	-0.418	-0.74	-0.784
CTACCAAGGTGAACATGGTCGTTGATTACTATTC	1.25	1.06	1.14	0.571	0.87	2.25	1.03	-0.0794
CGTCCTAGGTCAATGCTAGGTCAGTGAAAGCATT	4.16	6.16	5.14	1.83	2.57	3.94	1.73	0.909

Sequence	PBM binding z-score [1]	PBM binding z-score [2]	PBM binding z-score [3]	PBM binding z-score [4]	PBM binding z-score [5]	PBM binding z-score [6]	PBM binding z-score [7]	PBM binding z-score [8]
TATCCTAGGTCATTGGGCCAGTATAGTACGCATC	3.29	4.22	4.55	2.33	3.37	3.25	1.52	1.65
CAAACTAGGTCAAGAGGTCAAAGTACGCTTCCCG	5.69	8.23	7.27	3.15	8.07	4.23	2.61	4.76
TCTCGGAGGACACGAAGGTCAGTGCTTTCCAGAG	3.9	2.87	3.49	0.969	1.47	2.73	1.06	1.39
CAAACTAGGTCAAGGTCAAAGACGGTTTGTGCCA	5.1	5.82	6.9	3.16	5.06	4.34	3.55	4.1
ATATGTAGGTTACAACCGGGTCATTCAGGCTATG	2.97	3.92	2.19	0.912	3.49	3.73	2.16	3.06
CAAACTAGGTCAAAGGCCAAAGTCGAGCCAACCA	3.34	5.06	4.83	1.8	4.98	3.05	0.429	0.659
CTACCAAGGTGAACAAGGTCCTTGATTACTATTC	1.02	0.733	0.947	0.723	0.86	2.29	1.03	0.358
TCTATCAGGCCAGAGGGTCACTCAAGAGGTACGG	2.89	2.92	2.44	0.811	2.56	2.29	0.348	1.16
TCATATAGGTAAAAGGAGAAAGTCGGTGTGGTAA	-0.155	0.181	0.123	1.49	0.649	-0.0526	-0.722	0.471
CGTCCAAGGTCAATGCTAGGTAAGTGAAAGCATT	3.93	5.7	6.12	3.33	4.48	3.84	2	2.06
AAAACAGGGTCACTAGGCCAGAGTAGGTACGAAT	3.35	5.4	4.84	2.95	5.7	3.48	1.18	2.76
CTACTAAGGTGAACAAGGTCGTTGATTACTATTC	2.33	2.35	1.64	1.81	2.34	3.61	2.82	2.67
CTCTAAAGGTCGTGCTCAGGTGAGTATACCAAAC	2.96	5.08	3.88	2.33	4.64	4.37	1.31	1.37
AGAATGAGGTTATTAAGCTCAGGGAATTGCGGTC	0.163	0.737	0.334	2	1.6	1.99	0.104	0.783
CGACCGAGGGCATGAGTTGATAGCAAATGCCGAT	0.812	1.35	1.89	1.81	0.547	1.01	-0.126	1.48
CGTTAAAGTTCAACTAAGGTAACGTAAAGCACGC	4.09	5.55	6.33	4.8	4.25	5.26	1.68	3.94
CAAACTAGGTCGAAGGTCAAAGTCGAGCCAACCA	3.79	5.7	4.29	1.85	6.86	3.5	0.693	1.71
GCTTGTAGATCAAGGATAAGAAAGACTAAGCTAA	-1.36	-0.352	-0.0867	-0.727	-0.555	0.0456	-0.696	-0.57

— the supplement of paper PMC6555819
